MRP reversal: reversal of MRP1-mediated doxorubicin resistance, primary screen, H69AR cells, doxorubicin co-treatment; H69AR cells + 2 uM doxorubicin, CellTiter-Glo, 72 h; differential viability (reversal), % at 10 µM; 85,000 compounds, 0.04% hits;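 active = viability drop by adding the cancer drug above about 55%, with treated viability meeting a 40% cutoff, limit read from the data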;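 also: viability without doxorubicin minus viability with 2 µM doxorubicin for each compound; larger differential means the compound sensitizes cells more to doxorubicin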
sdo1 growth: growth rescue of sdo1-depleted yeast, primary screen, S. cerevisiae, bone marrow failure model | S. cerevisiae sdo1-depleted JHY4D growth rescue, OD600 30 h; stronger effect = higher value; pdr5 snq2 efflux-pump mutant strain | z-score at 10 µM | 140,000 compounds, 0.21% hits;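 active = z-score above 3 at both the 24 hr and the 30 hr optical density reads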;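 also: z-score against mean and SD of all compound wells on the same plate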
Calb biofilm kill: clotrimazole potentiators killing Candida biofilms, primary screen, with clotrimazole, Alamar Blue; AID 834, 2007; C. albicans biofilm + clotrimazole; inhibition, % at 6 µM; 85,000 compounds, 0.14% hits;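 active = inhibition above 20%; inactive = inhibition below 20%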;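 also: preformed 24 hr biofilms exposed to compound for 48 hr; 0% = biofilm without compound and 100% = blank killed by clotrimazole plus chlorhexidine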
MRP1 act: H69AR viability gain despite doxorubicin, primary screen, MRP-1 activator project, H69AR cells, CellTiter-Glo. 140,000 compounds, 0.61% hits. AID 799, 2007. viability rescue. viability increase, % at 10 µM;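 active = viability gain under doxorubicin at or above a set limit, the compound median plus 3 SD, cut at about 4.7% in these data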;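 also: MRP-1 overexpressing cells given doxorubicin 25 µM after compound pretreatment; 18-22 h compound pretreatment then 72 h with doxorubicin before readout; 0% = doxorubicin-only wells and 100% = vehicle-treated cells without doxorubicin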
SDO1 rescue DR: SDO1-depleted yeast growth rescue, concentration-response, diseases of bone marrow failure, JHY4D, OD600; shares compounds with sdo1 growth; S. cerevisiae JHY4D (SDO1-depleted) growth rescue, 30 h; stronger effect = higher value; efflux-deficient strain, SNQ2 and PDR5 mutated; OD recovery (concentration not given with the values); 440 compounds, 44% hits; AID 949, 2007;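 active = yeast growth recovered at 30 hours, either rising with dose fitted slope above 0.001 or with average optical density gain above 0.07, some results past the limit were not filed as active; inactive = growth falling with dose or no effect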;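 also: gain in OD600 from 0 h to 30 h averaged across all seven doses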
* marks the source's active call; other numbers are inactive results; x = no result shown. The list is not random: actives were taken first. Their share in the collection is about 0.98%.

SMILES	MRP reversal	sdo1 growth	Calb biofilm kill	MRP1 act	SDO1 rescue DR
COc1ccc(C(=O)NN/C(C)=C/C(=O)C(F)(F)C(F)(F)C(F)(F)F)cc1	x	-0.11	x	4.6	x
CC(C)(C)NC(=O)COC(=O)c1snc(C(=O)NC2CCCCC2)c1N	14.5	-0.04	5.7	1.7	x
O=C(OCC(CO)OC(CO)n1ccc(=O)[nH]c1=O)c1ccccc1 (centres undefined)	7.8	7.69*	0.6	0.0	0.0595
O=C(Nc1cccc(Cl)c1)Nc1nnc(CC2=CCCCC2)s1	x	0.39	x	-3.0	x
CC(C)NC(=O)c1ccccc1NC(=O)CN(c1ccc2c(c1)OCO2)S(C)(=O)=O	x	3.07*	5.3	-1.2	0.068
CS(=O)(=O)Nc1ccc(C(=O)N2CCN(c3ccccc3)CC2)cc1	17.2	1.2	-0.7	-0.8	x
COc1ccc(CCNC(=O)CC(NS(=O)(=O)c2ccc(NC(C)=O)cc2)C(C)C)cc1OC (centres undefined)	-1.1	2.28	8.6	-1.4	0.0845
COc1ccccc1OCc1ccc(C(=O)NCCN(C)C)o1	4.4	2.69	3.2	-1.7	0.0968*
CCOc1ccc(CCNC(=O)C2CCN(C(=O)N(C)C)CC2)cc1OCC	3.9	2.03	6.9	-0.9	0.0551
c1ccc(Oc2cccc(NC3=NCCC3)c2)cc1	10.3	14.6*	x	-2.4	0.0373
COCCn1c(SCC#N)nnc1-c1ccc(OC)cc1	-1.0	9.04*	4.1	-0.6	0.0582
COc1ccc(NC(=O)CSc2nnc(CN3CCOCC3)n2-c2ccccc2)cc1Cl	13.8	3.52*	5.6	0.6	0.0686
C=CCc1c(C)nc(-c2ccccc2)nc1Nc1ccc(O)cc1	x	-1.51	x	-4.3	x
COc1cccc(N2CC(=O)N(NC(=O)CSc3nc(C)cc(C)c3C#N)CC2=O)c1	x	0.84	x	-0.9	x
COC(=O)c1ccccc1NC(=S)NC(=O)CC(C)C	x	5.64*	x	-1.1	0.063
NC(=S)Nn1c(-c2ccccc2)nc2ccccc2c1=O	x	10.8*	x	-0.6	0.0596
CCNS(=O)(=O)c1cc(OC)c(Cl)cc1OC	x	-0.82	x	0.2	x
O=C(C1CCCCC1)N(Cc1ccccc1)c1ccccn1	6.0	10.6*	11.3	-1.5	0.0783*
Cn1c2c(c(=O)n(C)c1=O)[C@@]1(C(=O)Nc3ccccc31)C(C#N)=C(N)O2	x	-1.47	x	-0.7	x
O=c1[nH]c2ccccc2nc1-c1cccs1	5.0	0.13	8.5	-3.8	x
Cc1cc(NS(=O)(=O)c2ccc(NC(=S)NC(=O)c3ccccc3)cc2)no1	x	2.08	x	-1.9	0.069
CCc1ccccc1NC(=O)CC(O)(C(=O)OC)C(F)(F)F (centres undefined)	17.8	3.08*	5.5	-1.1	0.0663
CSc1nsc(SCC(=O)Nc2nc3ccc(C)cc3s2)n1	x	0.32	x	-3.4	x
CCN(CC)S(=O)(=O)c1ccc(-c2nnc(SCC(=O)Nc3ccc(OC)c(OC)c3)o2)cc1	-1.7	2.83	2.2	-0.4	0.0638
COC(=O)c1ccc(NCCc2csc(-c3ccc(C)cc3)n2)c([N+](=O)[O-])c1	x	-1.34	x	-2.3	x
SMILES	MRP reversal	sdo1 growth	Calb biofilm kill	MRP1 act	SDO1 rescue DR
COc1cccc(CNC(=O)c2cc3oc4ccccc4c3n2C)c1OC	-10.0	-0.6	-1.1	-0.1	x
CCC1=NN(C(=O)c2ccc(Br)cc2)C(O)(c2ccc(C)cc2)C1 (centres undefined)	x	-0.58	x	0.0	x
O=C(C(c1ccccc1)c1ccccc1)N(Cc1ccco1)C1CCS(=O)(=O)C1 (centres undefined)	15.7	15.8*	3.5	-3.7	0.0889*
CCOc1cc(/C=N/NC(=O)CNc2ccc(C)cc2)ccc1OC(=O)c1ccccc1	-20.4	0.41	-1.1	0.0	x
CCCCOc1cccc(OCC(=O)Nc2nc3ccccc3[nH]2)c1	x	-1.01	x	-1.7	x
CC12CCC(c3c1nc1ccccc1[n+]3[O-])C2(C)C (centres undefined)	x	5.39*	x	-1.2	0.0801*
COc1ccc2cc3cc(C(=O)NCc4ccccn4)oc3nc2c1	x	0.23	x	-1.1	x
COc1ccccc1NC(=O)COC(=O)c1ccccc1OCC(=O)Nc1ccc(SC(F)F)cc1	x	1.32	x	1.6	0.0728*
CCN(CC)CCCNC(=O)c1sc2nc(-c3ccc(F)cc3)cn2c1C	7.5	3.58*	11.5	-2.7	0.0832*
Cc1ccccc1S(=O)(=O)c1c(C)cc(C)n(CC(C)C)c1=O	-16.4	5.52*	1.2	0.0	0.105*
CC(C)NC1CS(=O)(=O)CC1O (centres undefined)	0.9	5.55*	7.7	0.9	0.0945*
CCCCC(=O)Nc1cc(NC(=O)CC)ccc1Cl	6.2	3.4*	1.6	-0.6	0.0451
ClC(Cl)(c1nnnn1-c1ccccc1)c1nnnn1-c1ccccc1	x	-0.51	x	-5.5	x
Cc1ccc(-c2noc(CCC(=O)NCCN3CCN(Cc4ccccc4)CC3)n2)cc1	7.0	0.77	5.5	-3.6	x
CC(C(=O)NC1CCCC1)N(C(=O)c1snc(C(N)=O)c1N)c1ccc2c(c1)OCCO2 (centres undefined)	-17.6	14.4*	6.1	-4.2	0.0803*
Cn1c(=O)c2[nH]c(CN3CCN(Cc4ccccc4)CC3)nc2n(C)c1=O	7.0	0.05	10.0	-2.9	x
CN(Cc1ccccc1)C(=S)Nc1ccc(OC(F)F)cc1	x	9.06*	x	0.0	0.0659
Cc1ccc(-c2noc(CCC(=O)NCCN3CCOCC3)n2)cc1	7.7	2.36	5.0	-1.9	0.0742*
Cc1cc(=O)oc2cc(OCC(=O)Nc3nnc(C(C)C)s3)ccc12	27.5	1.02	-2.7	0.7	x
COc1ccc(-c2nnc(SCC(=O)Nc3ccccc3OC)o2)cc1	5.6	7.5*	5.2	-1.6	0.103*
CN(C)CCSc1nnc2[nH]c3ccccc3c2n1	x	0.21	x	-2.0	x
COc1ccc(CN=C(Nc2ccccc2)SC2CC(=O)N(C)C2=O)cc1 (centres undefined)	x	0.89	x	-2.3	x
COc1ccccc1NC(=O)CSc1nc(C)c2c(c1C#N)CCCC2	13.1	1.95	0.8	-2.9	0.0779*
COc1ccc(/C=C2/SC(=O)N(NS(=O)(=O)c3ccccc3)C2=S)cc1OC	-7.3	-0.04	2.4	-1.6	x
COc1ccc(C(=O)OCC(=O)Nc2cc(C)c(C)cc2[N+](=O)[O-])cc1	x	2.32	x	-0.5	0.0427
SMILES	MRP reversal	sdo1 growth	Calb biofilm kill	MRP1 act	SDO1 rescue DR
CCCCN(C)C(=O)c1cc2cc3ccc(OC)cc3nc2s1	-15.2	15.7*	-5.7	-2.5	0.0758*
COc1cnc(SCc2c(Cl)cccc2Cl)nc1Cl	x	-1.83	x	-1.6	x
COc1cc(NC(=O)C(C)C)ccc1NC(=O)c1ccco1	-9.3	1.71	4.2	1.5	x
O=C(Cc1ccccc1)Nn1c(-c2ccccc2)nc2ccccc2c1=O	x	-0.02	x	-0.4	x
Cn1c(=O)c2[nH]c(CNCc3ccccc3Cl)nc2n(C)c1=O	11.3	1.41	8.1	-1.7	0.0685
COc1cc(NC(=S)NC(=O)c2ccccc2F)ccc1NC(=O)c1ccco1	x	2.25	x	-2.6	0.07

From PubChem BioAssay
